Ten molecules from PubChem BioAssay (NCI) can be followed below.

Compounds without any hit were thinned out: in the full panel of roughly 79,000, 15% have a hit. A number with no mark means an inactive call. Calls of active or inactive are those of the source. Rule as the data show it: active = growth inhibition above about 70%; inactive = the rest.

Assay [1] in a line: NCI Yeast Anticancer Drug Screen. Data for the rad50 strain (AID 155).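 Also: 0% = growth of vehicle-only cultures of the same strain.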 The settings on record: S. cerevisiae rad50 strain growth inhibition, hits give high values. Summed up: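 A DNA repair-deficient yeast mutant serves as the test organism; compound-induced growth inhibition is calculated against vehicle-treated cells.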
Assay [2] can be described thus: NCI Yeast Anticancer Drug Screen. Data for the mec2-1 strain (AID 157). The settings on record: S. cerevisiae mec2-1 strain, hits give high values. In short, it runs like this: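 Mutant yeast (mec2-1) grown with compound; growth inhibition relative to vehicle control reported.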
A short description of assay [3]: NCI Yeast Anticancer Drug Screen. Data for the sgs1 mgt1 strain (AID 161).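 Also: 0% = growth of cultures given vehicle only.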 The settings on record: S. cerevisiae sgs1 mgt1 strain, hits give high values. Summed up: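 Growth of a repair-deficient yeast mutant was monitored after compound treatment and expressed as inhibition relative to vehicle-treated cultures.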
A short description of assay [4]: NCI Yeast Anticancer Drug Screen. Data for the cln2 rad14 strain (AID 165).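 Also: 0% = growth equal to vehicle treated cultures.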 The following applies: S. cerevisiae cln2 rad14 strain, hits give high values. Summed up:
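Readout is yeast growth inhibition versus vehicle-treated controls, using a strain with cln2 and rad14 alterations exposed to compound.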

The nature of assay [5]: NCI Yeast Anticancer Drug Screen. Data for the bub3 strain (AID 167). The settings on record: S. cerevisiae bub3 mutant strain, hits give high values. Summed up: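 Inhibition values come from growth of compound-treated mutant yeast normalised to vehicle-treated controls.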
Assay [6] is described as follows: NCI Yeast Anticancer Drug Screen. Data for the mlh1 rad18 strain (AID 175). The settings on record: S. cerevisiae mlh1 rad18 strain growth inhibition, hits give high values. In short, it runs like this:
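Genetically defined yeast (DNA repair-deficient) exposed to compounds; growth inhibition determined relative to vehicle.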

[7] abbreviates: at 5.0 µM (retest, dose inferred, filed as 0.5).
Where [8] appears, read: at 50.0 µM (retest, dose inferred, filed as 5.0).

Turning to `O=C(O)CC1c2ccc3ccccc3c2CCC1c1ccccc1` (stereo not given), the growth inhibition in assay [1] (setting [7]) was 74% (active); in assay [1] (setting [8]), 99% (active); in assay [1] (at 50.0 µM) it was 99.6% (active); in assay [2] (setting [7]), 44%; in assay [2] (setting [8]), 99% (active); in assay [2] (at 50.0 µM) it was 99.6% (active). The growth inhibition in assay [3] (setting [7]) is 68%; in assay [3] (setting [8]), 99% (active); in assay [3] (at 50.0 µM) it was 99.7% (active); in assay [4] (setting [7]), 34%; in assay [4] (setting [8]), 99% (active); in assay [4] (at 50.0 µM) it was 99.5% (active). The growth inhibition in assay [5] (setting [7]) is 30%; in assay [5] (setting [8]), 99% (active); in assay [5] (at 50.0 µM), 99.5% (active); in assay [6] (setting [7]), 78% (active); in assay [6] (setting [8]) it was 99% (active); in assay [6] (at 50.0 µM) it was 99.5% (active).
In the case of `CN(C)CCNc1ccc2nnn3c4ccc(O)cc4c(=O)c1c23`, the growth inhibition in assay [1] (setting [7]) was 32%; in assay [1] (setting [8]), 51%; in assay [1] (at 50.0 µM), 12.1%; in assay [2] (setting [7]), -3%; in assay [2] (setting [8]), -4%; in assay [2] (at 50.0 µM), -3.1%. In addition, the growth inhibition in assay [3] (setting [7]) was 12%; in assay [3] (setting [8]), 23%; in assay [3] (at 50.0 µM), -6.05%; in assay [4] (setting [7]), 19%; in assay [4] (setting [8]), 32%; in assay [4] (at 50.0 µM) it was 25.4%. The growth inhibition in assay [5] (setting [7]) was 18%; in assay [5] (setting [8]), 32%; in assay [5] (at 50.0 µM) it was -0.1%; in assay [6] (setting [7]), 27%; in assay [6] (setting [8]) it was 15%; in assay [6] (at 50.0 µM) it was 33.8%.
As to `ClC1=C(Cl)C(Cl)(C(Cl)(Cl)Cl)C(Cl)=C1Cl`, the growth inhibition in assay [1] (setting [7]) was 99% (active); in assay [1] (setting [8]), 98% (active); in assay [1] (at 50.0 µM), 99.6% (active); in assay [2] (setting [7]) it was 100% (active); in assay [2] (setting [8]), 99% (active); in assay [2] (at 50.0 µM), 99.6% (active). In addition, the growth inhibition was 99% (active) in assay [3] (setting [7]); 98% (active) in assay [3] (setting [8]); 99.7% (active) in assay [3] (at 50.0 µM); 99% (active) in assay [4] (setting [7]); 98% (active) in assay [4] (setting [8]); 99.4% (active) in assay [4] (at 50.0 µM). Also, the growth inhibition was 99% (active) in assay [5] (setting [7]); 98% (active) in assay [5] (setting [8]); 99.7% (active) in assay [5] (at 50.0 µM); 99% (active) in assay [6] (setting [7]); 98% (active) in assay [6] (setting [8]); 99.4% (active) in assay [6] (at 50.0 µM).
For the molecule `COC(=O)C(=O)/C=C(/O)c1ccc(OC)cc1`, the growth inhibition in assay [1] (setting [7]) is -16%; in assay [1] (setting [8]) it was -1%; in assay [1] (at 50.0 µM), -2.15%; in assay [2] (setting [7]) it was -28%; in assay [2] (setting [8]) it was -9%; in assay [2] (at 50.0 µM), -28.3%. Also, the growth inhibition is -7% in assay [3] (setting [7]); 5% in assay [3] (setting [8]); 43% in assay [3] (at 50.0 µM); -12% in assay [4] (setting [7]); 18% in assay [4] (setting [8]); 4.15% in assay [4] (at 50.0 µM). Further, the growth inhibition in assay [5] (setting [7]) is -4%; in assay [5] (setting [8]) it was 24%; in assay [5] (at 50.0 µM), 9.85%; in assay [6] (setting [7]), -34%; in assay [6] (setting [8]) it was 38%; in assay [6] (at 50.0 µM), -26.5%.
`O=c1oc(-c2ccccc2Br)ns1`: the growth inhibition in assay [1] (setting [7]) was 0%; in assay [1] (setting [8]), 99% (active); in assay [1] (at 50.0 µM), 98.8% (active); in assay [2] (setting [7]) it was 3%; in assay [2] (setting [8]) it was 100% (active); in assay [2] (at 50.0 µM), 99.6% (active). The growth inhibition was 9% in assay [3] (setting [7]); 99% (active) in assay [3] (setting [8]); 99.4% (active) in assay [3] (at 50.0 µM); 4% in assay [4] (setting [7]); 99% (active) in assay [4] (setting [8]); 89.8% (active) in assay [4] (at 50.0 µM). Besides, the growth inhibition was -8% in assay [5] (setting [7]); 99% (active) in assay [5] (setting [8]); 97.5% (active) in assay [5] (at 50.0 µM); 6% in assay [6] (setting [7]); 99% (active) in assay [6] (setting [8]); 99.3% (active) in assay [6] (at 50.0 µM).
As for `O=C(O)C1CCc2ccc3ccccc3c2C1c1cccc2ccccc12` (stereo not given), the growth inhibition in assay [1] (setting [7]) is 42%; in assay [1] (setting [8]), 98% (active); in assay [1] (at 50.0 µM), 98.1% (active); in assay [2] (setting [7]) it was 36%; in assay [2] (setting [8]), 98% (active); in assay [2] (at 50.0 µM) it was 98% (active). Moreover, the growth inhibition in assay [3] (setting [7]) is 32%; in assay [3] (setting [8]), 98% (active); in assay [3] (at 50.0 µM), 97.7% (active); in assay [4] (setting [7]), 61%; in assay [4] (setting [8]), 98% (active); in assay [4] (at 50.0 µM), 97% (active). Besides, the growth inhibition was 40% in assay [5] (setting [7]); 98% (active) in assay [5] (setting [8]); 97% (active) in assay [5] (at 50.0 µM); 52% in assay [6] (setting [7]); 98% (active) in assay [6] (setting [8]); 98% (active) in assay [6] (at 50.0 µM).
For `COc1ccccc1C1C2=C(COC2=O)OC(C)(C)Oc2cc3c(cc21)OCO3` (stereo not given), the growth inhibition in assay [1] (setting [7]) is 22%; in assay [1] (setting [8]) it was 96% (active); in assay [1] (at 50.0 µM), 75.8% (active); in assay [2] (setting [7]), -13%; in assay [2] (setting [8]), 96% (active); in assay [2] (at 50.0 µM), 85.1% (active). Besides, the growth inhibition in assay [3] (setting [7]) is 16%; in assay [3] (setting [8]), 96% (active); in assay [3] (at 50.0 µM), 86.3% (active); in assay [4] (setting [7]), 35%; in assay [4] (setting [8]), 95% (active); in assay [4] (at 50.0 µM) it was 87.3% (active). Also, the growth inhibition is -22% in assay [5] (setting [7]); 97% (active) in assay [5] (setting [8]); 89.7% (active) in assay [5] (at 50.0 µM); 15% in assay [6] (setting [7]); 96% (active) in assay [6] (setting [8]); 88% (active) in assay [6] (at 50.0 µM).
Take `O=C1OS(=O)(=O)c2cc3c(cc21)C1C(C2C3C3(Cl)C(Cl)=C(Cl)C2(Cl)C3(Cl)Cl)C2(Cl)C(Cl)=C(Cl)C1(Cl)C2(Cl)Cl` (stereo not given): the growth inhibition in assay [1] (setting [7]) is -18%; in assay [1] (setting [8]), 58%; in assay [1] (at 50.0 µM), 83.9% (active); in assay [2] (setting [7]) it was 48%; in assay [2] (setting [8]), 72% (active); in assay [2] (at 50.0 µM), 71.8% (active). Besides, the growth inhibition in assay [3] (setting [7]) was 55%; in assay [3] (setting [8]), 80% (active); in assay [3] (at 50.0 µM) it was 86.6% (active); in assay [4] (setting [7]), 8%; in assay [4] (setting [8]) it was 77% (active); in assay [4] (at 50.0 µM) it was 60.9%. Moreover, the growth inhibition in assay [5] (setting [7]) was 3%; in assay [5] (setting [8]), 81% (active); in assay [5] (at 50.0 µM), 74% (active); in assay [6] (setting [7]), 63%; in assay [6] (setting [8]), 91% (active); in assay [6] (at 50.0 µM), 73.8% (active).
For the molecule `O=c1[nH]c(=O)c2cc([N+](=O)[O-])cc([N+](=O)[O-])c2[nH]1`, the growth inhibition was 9% in assay [1] (setting [7]); 75% (active) in assay [1] (setting [8]); 50.6% in assay [1] (at 50.0 µM); 6% in assay [2] (setting [7]); 57% in assay [2] (setting [8]); 73.7% (active) in assay [2] (at 50.0 µM). Moreover, the growth inhibition is 12% in assay [3] (setting [7]); 78% (active) in assay [3] (setting [8]); 54.9% in assay [3] (at 50.0 µM); -3% in assay [4] (setting [7]); 63% in assay [4] (setting [8]); 25.7% in assay [4] (at 50.0 µM). Also, the growth inhibition is 8% in assay [5] (setting [7]); 70% (active) in assay [5] (setting [8]); 78.3% (active) in assay [5] (at 50.0 µM); 5% in assay [6] (setting [7]); 38% in assay [6] (setting [8]); 75% (active) in assay [6] (at 50.0 µM).
In the case of `CCCCCCC(=O)OCCN(CCOC(=O)CCCCCC)C(=O)C(C)OC(=O)CCCCCC` (stereo not given), the growth inhibition was 2% in assay [1] (setting [7]); 56% in assay [1] (setting [8]); 91.7% (active) in assay [1] (at 50.0 µM); 4% in assay [2] (setting [7]); 19% in assay [2] (setting [8]); 85.4% (active) in assay [2] (at 50.0 µM). Moreover, the growth inhibition in assay [3] (setting [7]) was 2%; in assay [3] (setting [8]), 62%; in assay [3] (at 50.0 µM), 98.4% (active); in assay [4] (setting [7]) it was 1%; in assay [4] (setting [8]) it was 18%; in assay [4] (at 50.0 µM), 66.2%. In addition, the growth inhibition was -1% in assay [5] (setting [7]); 66% in assay [5] (setting [8]); 98.2% (active) in assay [5] (at 50.0 µM); -3% in assay [6] (setting [7]); 58% in assay [6] (setting [8]); 97.6% (active) in assay [6] (at 50.0 µM).
